From PubChem BioAssay
Pf Dd2 inh: inhibitors of Plasmodium falciparum Dd2 growth | P. falciparum Dd2 growth, SYBR Green, 72 h; stronger effect = lower value | activity change, % at 10 µM | hit rate 2.3% among 94,000 | AID 1159554; in the data active = activity change below about -80%; inconclusive = no clear call, values can overlap the other calls
C diff growth: C. difficile growth inhibition; growth activity, negative = inhibition, % at 16 µg/mL (by protocol); hit rate 0.25% among 86,000; Clostridium difficile clinical isolate growth, OD600, 24 h; stronger effect = lower value;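 active = mean growth activity at or below -80% and every replicate also at or below -80%; inconclusive = mean at or below -80% but some replicate above -80%; inactive = mean growth activity above -80%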;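 also: 0% = DMSO wells and -100% = levofloxacin 16 µg/mL wells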
T cruzi growth-1: inhibitors of T. cruzi proliferation; T. cruzi beta-gal in NIH3T3, GalScreen luminescence, 90 h; inhibition, % at 8.34 µM; hit rate 5.9% among 77,000; AID 624255;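 active = mean inhibition above about 93%, with at least 55% of replicates each passing it, limit read from the data, passing the limit was not always enough; inconclusive = only one of those two conditions holds; inactive = neither condition holds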
T cruzi growth-2: Trypanosoma cruzi proliferation inhibition. AID 651739. shares compounds with T cruzi growth-1. T. cruzi beta-gal in NIH3T3, GalScreen luminescence, 90 h. inhibition, % at 8.35 µM. hit rate 72% among 5,600;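 active = mean replicate inhibition above about 95% and at least 55% of replicates individually reaching it, limit read from the data; inconclusive = only one of the two criteria is met; inactive = neither criterion is met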
T cruzi growth-3: Trypanosoma cruzi proliferation inhibition | shares compounds with T cruzi growth-1 | T. cruzi beta-gal in NIH3T3, GalScreen luminescence, 90 h | inhibition, % at 2.09 µM | hit rate 21% among 5,600;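 active = mean inhibition above about 95%, with at least 55% of replicates also reaching it, limit read from the data; inconclusive = meets just one of the two conditions; inactive = meets neither condition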;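 also: plate controls were neutral control median for no effect and positive control median for full effect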
3T3 cytotox: kills mouse NIH/3T3 fibroblasts; NIH/3T3 viability, CellTiter-Glo ATP luminescence, 90 h; shares compounds with T cruzi growth-1; cytotoxicity (signal decrease), % at 8.35 µM; hit rate 14% among 5,600; AID 651742;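 active = mean signal decrease across replicates above about 35% based on untreated-well scatter, with enough replicates individually passing, limit read from the data; inconclusive = no rule stated though some were filed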;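 also: 0% = median of neutral control wells and 100% = median of positive control wells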
3T3 cytotox 2: kills mouse NIH/3T3 fibroblasts; shares compounds with T cruzi growth-1; NIH/3T3 viability, CellTiter-Glo ATP luminescence, 90 h; inhibition, % at 24.9 µM; hit rate 56% among 5,600; AID 651744;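 active = mean loss of cell viability signal at or above a set limit, and enough replicates individually reaching it; inconclusive = meets only the mean limit or only the replicate share; inactive = meets neither condition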;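 also: 0% = median of neutral control wells and 100% = median of positive control wells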
Numbers without * were called inactive; ? = inconclusive; · = no result given. Rows were chosen to be rich in hits. Some 6.8% of all compounds tested hit in one or more screens of this group.

SMILES	Pf Dd2 inh	C diff growth	T cruzi growth-1	T cruzi growth-2	T cruzi growth-3	3T3 cytotox	3T3 cytotox 2
C[C@H]1CCCCO[C@@H](CN(C)Cc2ccncc2)[C@@H](C)CN([C@@H](C)CO)C(=O)c2cc(NS(=O)(=O)c3ccc(Cl)cc3)ccc2O1	-43	-4	91	·	·	·	·
Cc1ccc(S(=O)(=O)N(C)C[C@H]2Oc3ccc(NS(=O)(=O)c4c(C)noc4C)cc3C(=O)N([C@@H](C)CO)C[C@@H]2C)cc1	-41	-9	-15	·	·	·	·
Cc1ccc(-c2ccc([C@H]3[C@H]4CN(C(=O)c5ccc(F)cc5)CCCCN4[C@H]3CO)cc2)cc1	2	32	102*	103*	32	16	103*
COc1ccc2c3c(n(C)c2c1)[C@H](CO)N(CC1CCOCC1)CC31CCN(C(=O)CN(C)C)CC1	-55	5	·	·	·	·	·
Cc1ccccc1-c1ccc([C@@H]2[C@@H](CO)N3CCCCN(C(=O)Nc4ccc(F)cc4)C[C@@H]23)cc1	-13	54	93	·	·	·	·
O=C(c1ccccn1)N1CC[C@@H]2[C@@H](CO)Nc3ccc(C#Cc4cccnc4)cc3[C@@H]21	18	-10	31	·	·	·	·
COc1ccc(S(=O)(=O)N(C)C[C@H]2OCCCC[C@@H](C)Oc3ccc(NC(=O)NC(C)C)cc3C(=O)N([C@@H](C)CO)C[C@@H]2C)cc1	·	-4	-12	·	·	·	·
C[C@@H]1CN([C@@H](C)CO)C(=O)c2cc(NC(=O)c3ccncc3)ccc2O[C@H]1CN(C)Cc1ccc(C(F)(F)F)cc1	-23	5	100*	24	-4	9	36
C[C@H]1CN([C@@H](C)CO)S(=O)(=O)c2ccc(-c3ccncc3)cc2O[C@@H]1CN(C)C(=O)C1CCC1	-23	·	86	·	·	·	·
O=C(C[C@H]1C[C@H]2c3cc(NC(=O)NC4CCCCC4)ccc3O[C@H]2[C@@H](CO)O1)NCc1ccccc1	0	·	97*	59	10	13	8
C[C@@H]1CN([C@H](C)CO)C(=O)c2cc(NC(=O)Nc3ccc4c(c3)OCO4)ccc2O[C@H]1CN(C)Cc1ccc(Cl)c(Cl)c1	16	·	37	·	·	·	·
CN1C(=O)c2cc(NS(=O)(=O)c3ccc(Cl)cc3)ccc2OC[C@H]2O[C@@H](CC(=O)N3CCc4ccccc4C3)CC[C@H]21	-56	-3	49	·	·	·	·
COc1ccc(C#Cc2ccc3c(c2)[C@H]2[C@H](CCN2C(=O)CC2CC2)[C@H](CO)N3)cc1	-22	-8	?	98*	52	6	21
C[C@@H]1CCCCO[C@H](CN(C)S(=O)(=O)c2ccc(Cl)cc2)[C@H](C)CN([C@@H](C)CO)C(=O)c2cc(NC(=O)Nc3ccc4c(c3)OCO4)ccc2O1	-85*	-3	100*	105*	113*	-3	11
C[C@@H]1CN([C@@H](C)CO)C(=O)c2cc(NC(=O)c3ccncc3)ccc2O[C@@H](C)CCCCO[C@H]1CN(C)S(=O)(=O)c1ccc(F)cc1	-78	-3	46	·	·	·	·
C[C@@H]1CN([C@H](C)CO)C(=O)c2cc(NC(=O)CCCN(C)C)ccc2O[C@@H](C)CCCCO[C@@H]1CN(C)Cc1ccc2c(c1)OCO2	-49	0	5	·	·	·	·
CNC(=O)C[C@H]1CC[C@H]2[C@H](COc3ccc(NC(=O)C(C)C)cc3C(=O)N2C)O1	-1	16	-26	·	·	·	·
C[C@@H]1CN([C@@H](C)CO)C(=O)CCCn2nncc2CO[C@@H]1CN(C)Cc1ccc(C(=O)O)cc1	14	-15	·	·	·	·	·
C/C=C/c1ccc(C2[C@H]3CNC[C@@H]2N3Cc2ccccc2OC)cc1 (stereo partly specified)	-60	-8	·	·	·	·	·
Cc1ccc(S(=O)(=O)N(C)C[C@H]2OCCCC[C@H](C)Oc3ccc(NC(=O)Nc4ccccc4)cc3C(=O)N([C@H](C)CO)C[C@H]2C)cc1	-88*	2	?	111*	32	-3	-4
COc1ccc(S(=O)(=O)Nc2ccc3c(c2)CC(=O)N([C@H](C)CO)C[C@H](C)[C@H](CN(C)S(=O)(=O)c2c(C)noc2C)O3)cc1	-55	1	34	·	·	·	·
CC(C)C#Cc1cnc2c(c1)C(=O)N([C@@H](C)CO)C[C@H](C)[C@@H](CN(C)Cc1cncnc1)O2	22	-2	97*	99*	11	-16	11
COc1cccc(NC(=O)N(C)C[C@H]2Oc3cc(-c4ccccc4OC)ccc3S(=O)(=O)N([C@@H](C)CO)C[C@@H]2C)c1	-19	7	·	·	·	·	·
COc1ccc2c3c([nH]c2c1)[C@@H](CO)N(C)CC31CN(C(=O)Nc2c(C)noc2C)C1	9	-1	·	·	·	·	·
COc1ccccc1C#Cc1ccc([C@@H]2[C@@H](CO)N3CCCCN(CCC(F)(F)F)C[C@H]23)cc1	-82*	57	105*	91	110*	98*	104*
SMILES	Pf Dd2 inh	C diff growth	T cruzi growth-1	T cruzi growth-2	T cruzi growth-3	3T3 cytotox	3T3 cytotox 2
COc1ccccc1S(=O)(=O)N1[C@@H]2CNC[C@H]1C2c1ccc(-c2ccccc2)cc1 (stereo partly specified)	7	-8	·	·	·	·	·
C[C@H](CO)N1C[C@H](C)[C@H](CN(C)Cc2ccc(-c3ccccc3)cc2)Oc2ccc(NS(=O)(=O)c3ccc(Cl)cc3)cc2C1=O	-12	16	112*	104*	41	30	103*
CC(C)CC#Cc1ccc2c(c1)O[C@H](CN(C)Cc1ccc3c(c1)OCO3)[C@H](C)CN([C@H](C)CO)S2(=O)=O	-33	20	89	·	·	·	·
C[C@H]1CN([C@@H](C)CO)S(=O)(=O)c2ccc(C#CC3(O)CCCC3)cc2O[C@@H]1CN(C)C(=O)Cc1ccccc1	-55	-6	-44	·	·	·	·
C[C@H](CO)N1C[C@H](C)[C@H](CN(C)C(=O)c2cccnc2)Oc2cc(C#CC3CC3)ccc2S1(=O)=O	-13	1	5	·	·	·	·
CC(C)NC(=O)N1[C@@H](CO)[C@@H](c2ccccc2)C12CN(Cc1ccc(Cl)cc1)C2	-69	0	·	·	·	·	·
C[C@@H]1CCCCO[C@H](CN(C)CC2CCCCC2)[C@H](C)CN([C@@H](C)CO)C(=O)c2cc(NS(C)(=O)=O)ccc2O1	·	2	-42	·	·	·	·
CCCN(C)C[C@H]1OCCCC[C@H](C)Oc2ccc(NC(=O)CCCN(C)C)cc2C(=O)N([C@H](C)CO)C[C@@H]1C	-1	-2	34	·	·	·	·
CNC[C@@H]1Oc2ccc(NC(=O)NC(C)C)cc2C(=O)N([C@@H](C)CO)C[C@@H]1C	9	-1	43	·	·	·	·
COc1cccc(C#Cc2ccc([C@@H]3[C@@H](CO)N4C(=O)CN(C(=O)Cc5ccccc5)C[C@H]34)cc2)c1	-4	-1	·	·	·	·	·
COCC(=O)N1CC[C@@H]2[C@@H](CO)N(C)c3ccc(-c4cccc(OC)c4)cc3[C@@H]21	1	3	97*	108*	76	9	2
